Measurements: PubChem BioAssay (NCI)
This is part of a sample that, as a whole, favours compounds with a hit. Of some 79,000 tested, about 15% had one in any assay. Calls of active or inactive are those of the source. Rule as the data show it: active = growth inhibition above about 70%; inactive = the rest.

Legend:
[1] = NCI Yeast Anticancer Drug Screen. Data for the wt1 strain (AID 149);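 also: 0% = growth of vehicle-treated wt1 cultures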; conditions: S. cerevisiae wt1 strain (SPY 50644) growth inhibition, hits give high values
How it was run: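 Yeast wt1 strain exposed to compounds; growth inhibition measured relative to vehicle-treated controls.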

[2] = NCI Yeast Anticancer Drug Screen. Data for the rad50EPP+ strain (AID 151);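 also: 0% = growth of vehicle-treated control cultures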; conditions: S. cerevisiae rad50 mutant strain, hits give high values
How it was run: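 Growth inhibition read against vehicle controls in rad50EPP+ yeast, a strain altered in DNA damage repair, after compound exposure.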

[3] = NCI Yeast Anticancer Drug Screen. Data for the mgt1 strain (AID 153); conditions: S. cerevisiae mgt1 mutant growth inhibition, hits give high values
How it was run: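 mgt1 yeast grown with test compound; read-out is growth inhibition versus vehicle-treated cultures.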

[4] = NCI Yeast Anticancer Drug Screen. Data for the rad50 strain (AID 155);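 also: 0% = growth of vehicle-only cultures of the same strain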; conditions: S. cerevisiae rad50 strain growth inhibition, hits give high values
How it was run: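 Yeast carrying a defined DNA repair defect were exposed to test compounds, and growth was compared with vehicle-treated controls to give percent inhibition.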

[5] = NCI Yeast Anticancer Drug Screen. Data for the mec2-1 strain (AID 157); conditions: S. cerevisiae mec2-1 strain, hits give high values
How it was run: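 Yeast mec2-1 mutant treated with compound. Readout: growth inhibition vs vehicle controls.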

[6] = NCI Yeast Anticancer Drug Screen. Data for the rad14 strain (AID 159);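 also: 0% = growth of vehicle-treated control cultures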; conditions: S. cerevisiae rad14 strain growth inhibition, hits give high values
How it was run: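 Yeast cells carrying a defined DNA-repair defect were exposed to compounds, and growth inhibition was calculated relative to vehicle-treated control cultures.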

[7] = NCI Yeast Anticancer Drug Screen. Data for the sgs1 mgt1 strain (AID 161);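 also: 0% = growth of cultures given vehicle only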; conditions: S. cerevisiae sgs1 mgt1 strain, hits give high values
How it was run: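 Read-out: growth inhibition vs vehicle controls. Cells: mutant yeast strain deficient in DNA damage repair.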

[8] = NCI Yeast Anticancer Drug Screen. Data for the CLN2oe strain (AID 163);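 also: 0% = growth of vehicle-only control cultures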; conditions: S. cerevisiae CLN2oe strain, hits give high values
How it was run: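 Read-out: yeast growth inhibition, expressed relative to vehicle-only controls. The strain bears an engineered cell-cycle alteration.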

[9] = NCI Yeast Anticancer Drug Screen. Data for the cln2 rad14 strain (AID 165);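 also: 0% = growth equal to vehicle treated cultures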; conditions: S. cerevisiae cln2 rad14 strain, hits give high values
How it was run: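 cln2 rad14 yeast strain; compound exposure; growth inhibition read vs vehicle controls.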

[10] = NCI Yeast Anticancer Drug Screen. Data for the bub3 strain (AID 167); conditions: S. cerevisiae bub3 mutant strain, hits give high values
How it was run: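 Compounds were applied to a genetically altered yeast strain carrying a cell-cycle control defect. Growth inhibition was scored against vehicle-treated controls.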

[11] = NCI Yeast Anticancer Drug Screen. Data for the wt2 strain (AID 169);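 also: 0% = growth of vehicle-treated yeast cultures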; conditions: S. cerevisiae wt2 strain growth inhibition, hits give high values
How it was run: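 Read-out: growth inhibition versus vehicle-treated control cultures after compound exposure of the yeast strain.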

[12] = NCI Yeast Anticancer Drug Screen. Data for the mlh1 strain (AID 171);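 also: 0% = growth of vehicle-treated control cultures of the same strain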; conditions: S. cerevisiae mlh1 strain growth inhibition, hits give high values
How it was run: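 Read-out: growth inhibition versus vehicle controls. Strain: engineered yeast with a defined DNA repair or cell cycle defect, compound-treated.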

[13] = NCI Yeast Anticancer Drug Screen. Data for the mlh1 rad18 strain (AID 175); conditions: S. cerevisiae mlh1 rad18 strain growth inhibition, hits give high values
How it was run: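 Yeast w/ defined DNA-repair lesions; compound exposure; growth vs vehicle controls → % inhibition.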

[14] = NCI Yeast Anticancer Drug Screen. Data for the rad18 strain (AID 177); conditions: S. cerevisiae rad18 mutant growth inhibition, hits give high values
How it was run: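 Readout: growth inhibition vs vehicle controls. Cells: genetically altered yeast strain, DNA repair defect.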

[15] = NCI Yeast Anticancer Drug Screen. Data for the rad52 strain (AID 147);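 also: 0% = growth of vehicle-treated control cultures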; conditions: S. cerevisiae rad52 mutant growth inhibition, hits give high values
How it was run: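 Read-out: growth inhibition versus vehicle-treated controls. Cells were a DNA repair-deficient yeast strain treated with compounds.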

[16] = NCI Yeast Anticancer Drug Screen. Data for the sgs1 strain (AID 173);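 also: 0% = growth of vehicle-only control cultures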; conditions: S. cerevisiae sgs1 mutant, hits give high values
How it was run: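 Read-out: yeast growth inhibition relative to vehicle controls, following compound exposure of a strain with a defined DNA repair/cell cycle alteration.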

[17] = at 5.0 µM (retest, dose inferred, filed as 0.5)
[18] = at 50.0 µM (retest, dose inferred, filed as 5.0)

Measured: growth inhibition

COc1cc(/C=C2\NC(=O)N(/C=C3\C(=O)Oc4ccccc4C3=O)C2=O)ccc1O
inactive: [1]; at 1.2 µM 2% | [1]; at 3.7 µM 3% | [1]; at 11.0 µM 3% | [1]; at 33.0 µM 63% | [2]; at 1.2 µM -1% | [2]; at 3.7 µM -1% | [2]; at 11.0 µM 1% | [2]; at 33.0 µM 4% | [2]; at 100.0 µM 3% | [3]; at 1.2 µM -3% | [3]; at 3.7 µM -3% | [3]; at 11.0 µM 4% | [3]; at 33.0 µM 62% | [4]; at 1.2 µM -6% | [4]; at 3.7 µM -17% | [4]; [17] -1% | [4]; at 11.0 µM -9% | [5]; at 1.2 µM -1% | [5]; at 3.7 µM -3% | [5]; [17] -4% | [5]; at 11.0 µM 5% | [5]; at 33.0 µM 68% | [6]; at 1.2 µM -2% | [6]; at 3.7 µM -2% | [6]; at 11.0 µM 3% | [6]; at 33.0 µM 64% | [7]; [17] -11% | [8]; at 1.2 µM 0% | [8]; at 3.7 µM 1% | [8]; at 11.0 µM 15% | [9]; [17] 38% | [10]; at 1.2 µM -3% | [10]; at 3.7 µM -2% | [10]; [17] -16% | [10]; at 11.0 µM 1% | [10]; at 33.0 µM 69% | [11]; at 1.2 µM -1% | [11]; at 3.7 µM 0% | [11]; at 11.0 µM 7% | [12]; at 1.2 µM -1% | [12]; at 3.7 µM 0% | [12]; at 11.0 µM 6% | [13]; [17] 4% | [14]; at 1.2 µM -1% | [14]; at 3.7 µM -3% | [14]; at 11.0 µM -1%
active: [1]; at 100.0 µM 95% | [3]; at 100.0 µM 94% | [4]; at 33.0 µM 75% | [4]; [18] 95% | [4]; at 50.0 µM 88.4% | [4]; at 100.0 µM 95% | [5]; [18] 97% | [5]; at 50.0 µM 77.5% | [5]; at 100.0 µM 96% | [6]; at 100.0 µM 93% | [7]; [18] 92% | [7]; at 50.0 µM 93.9% | [8]; at 33.0 µM 86% | [8]; at 100.0 µM 96% | [9]; [18] 94% | [9]; at 50.0 µM 90% | [10]; [18] 90% | [10]; at 50.0 µM 90.8% | [10]; at 100.0 µM 93% | [11]; at 33.0 µM 87% | [11]; at 100.0 µM 98% | [12]; at 33.0 µM 82% | [12]; at 100.0 µM 96% | [13]; [18] 95% | [13]; at 50.0 µM 89.5% | [14]; at 33.0 µM 77% | [14]; at 100.0 µM 94%

OCC(CO)C(c1cccc2ccccc12)c1cccc2ccccc12
active: [15]; at 11.0 µM 98% | [15]; at 33.0 µM 98% | [15]; at 100.0 µM 88% | [3]; at 11.0 µM 98% | [3]; at 33.0 µM 99% | [3]; at 100.0 µM 93% | [4]; at 11.0 µM 98% | [4]; at 33.0 µM 98% | [4]; [18] 99% | [4]; at 50.0 µM 99.3% | [4]; at 100.0 µM 88% | [5]; at 11.0 µM 98% | [5]; at 33.0 µM 99% | [5]; [18] 99% | [5]; at 50.0 µM 99.2% | [5]; at 100.0 µM 92% | [6]; at 11.0 µM 99% | [6]; at 33.0 µM 99% | [6]; at 100.0 µM 90% | [7]; [18] 100% | [7]; at 50.0 µM 99.2% | [8]; at 11.0 µM 99% | [8]; at 33.0 µM 99% | [8]; at 100.0 µM 88% | [9]; [18] 97% | [9]; at 50.0 µM 99.2% | [10]; at 11.0 µM 98% | [10]; at 33.0 µM 99% | [10]; [18] 99% | [10]; at 50.0 µM 99.3% | [10]; at 100.0 µM 89% | [11]; at 11.0 µM 98% | [11]; at 33.0 µM 99% | [11]; at 100.0 µM 90% | [12]; at 11.0 µM 99% | [12]; at 33.0 µM 99% | [12]; at 100.0 µM 92% | [16]; at 11.0 µM 98% | [16]; at 33.0 µM 99% | [16]; at 100.0 µM 93% | [13]; [18] 99% | [13]; at 50.0 µM 98.7% | [14]; at 11.0 µM 98% | [14]; at 33.0 µM 99% | [14]; at 100.0 µM 88%
inactive: [15]; at 1.2 µM 3% | [15]; at 3.7 µM 42% | [2]; at 1.2 µM 0% | [2]; at 3.7 µM 3% | [2]; at 11.0 µM 10% | [2]; at 33.0 µM 13% | [2]; at 100.0 µM -2% | [3]; at 1.2 µM -1% | [3]; at 3.7 µM 9% | [4]; at 1.2 µM 4% | [4]; at 3.7 µM 40% | [4]; [17] 19% | [5]; at 1.2 µM -1% | [5]; at 3.7 µM 21% | [5]; [17] 4% | [6]; at 1.2 µM 0% | [6]; at 3.7 µM 20% | [7]; [17] 6% | [8]; at 1.2 µM -2% | [8]; at 3.7 µM 28% | [9]; [17] 2% | [10]; at 1.2 µM -1% | [10]; at 3.7 µM 9% | [10]; [17] -1% | [11]; at 1.2 µM -4% | [11]; at 3.7 µM 3% | [12]; at 1.2 µM 0% | [12]; at 3.7 µM 11% | [16]; at 1.2 µM 1% | [16]; at 3.7 µM 15% | [13]; [17] 7% | [14]; at 1.2 µM 7% | [14]; at 3.7 µM 53%
